Source: PubChem BioAssay (NCATS)
Results filed as inconclusive are left out. Active and inactive are the calls of the source. Calls come from the whole dose curve; as a rule, active = well fitted curve in the direction sought with a large enough effect; inconclusive = small, poorly fitted or top-dose-only effect, or another doubt; inactive = no such curve, though single readings can be large; an effect the other way counts as inactive or inconclusive.

Target: Glutaminase kidney isoform, mitochondrial (Homo sapiens) (UniProt O94925)
Experiment: qHTS for Inhibitors of Glutaminase (GLS): LOPAC Validation (AID 624146);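 note: glutamate product detected by oxidase and peroxidase coupled Amplex red fluorescence gain; % is set by controls: 0 for no effect and ±100 for the full control effect; nearly all actives have a fitted effect of over 60% in size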
Settings: glutaminase enzyme activity inhibition; series mostly up to 46.1 µM; activity change, negative = inhibition: at the top concentration
How it was run: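 Assay buffer: 45 mM KH2PO4 pH 8.2, 0.02% Tween-20. hKGA acts on L-glutamine (1 mM solution added); product glutamate is reported by an oxidase/peroxidase Amplex Red coupling, with fluorescence taken at baseline and 30 min.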

Chain of Glutaminase kidney isoform, mitochondrial (Homo sapiens) (O94925 whole entry, looked up, canonical isoform): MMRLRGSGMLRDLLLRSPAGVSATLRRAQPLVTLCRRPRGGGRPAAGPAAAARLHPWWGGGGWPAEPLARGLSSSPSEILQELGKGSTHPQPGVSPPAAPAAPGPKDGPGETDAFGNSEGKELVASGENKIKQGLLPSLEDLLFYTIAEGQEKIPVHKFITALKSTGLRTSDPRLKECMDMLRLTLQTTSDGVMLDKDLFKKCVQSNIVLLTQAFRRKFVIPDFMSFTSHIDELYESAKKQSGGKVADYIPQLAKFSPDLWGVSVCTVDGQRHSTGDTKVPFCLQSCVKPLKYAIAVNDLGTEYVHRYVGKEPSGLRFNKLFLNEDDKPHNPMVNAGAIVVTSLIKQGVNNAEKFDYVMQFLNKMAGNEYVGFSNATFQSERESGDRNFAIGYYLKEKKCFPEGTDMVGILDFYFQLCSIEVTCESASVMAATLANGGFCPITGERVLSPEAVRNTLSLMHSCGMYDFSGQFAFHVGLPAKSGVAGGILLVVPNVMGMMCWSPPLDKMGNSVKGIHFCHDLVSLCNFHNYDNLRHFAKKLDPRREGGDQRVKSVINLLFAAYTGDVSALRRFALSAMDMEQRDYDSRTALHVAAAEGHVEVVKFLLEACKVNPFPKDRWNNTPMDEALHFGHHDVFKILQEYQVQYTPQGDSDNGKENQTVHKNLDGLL

Structure (SMILES)	activity change, negative = inhibition
CN1CCN(CC(=O)N2c3ccccc3C(=O)Nc3cccnc32)CC1	-3.51% (inactive)
CN(C(=O)CCCOc1ccc2[nH]c(=O)ccc2c1)C1CCCCC1	-1.37% (inactive)
CCOC(=O)C1=C(C)NC(C)=C(C(=O)OC)C1c1cccc(Cl)c1Cl (configuration not stated)	-10.7% (inactive)
Cc1cccc(C)c1NC(=O)C(C)N (configuration not stated)	-17.9% (inactive)
CN(C)CCN(Cc1cccs1)c1ccccn1	4.04% (inactive)
NS(=O)(=O)c1cc2c(cc1Cl)NC(C1CC3C=CC1C3)NS2(=O)=O (configuration not stated)	-7.61% (inactive)
Cc1scc2c1N(C(=O)CN1CCN(C)CC1)c1ccccc1NC2=O	-6.74% (inactive)
CCn1cc(C(=O)O)c(=O)c2cc3c(cc21)OCO3	-9.62% (inactive)
NCCCNCCSP(=O)(O)O	-3.74% (inactive)
C(=C\c1ccccc1)/CN1CCN(C(c2ccccc2)c2ccccc2)CC1	-4.92% (inactive)
C[N+](C)(C)CCOC(N)=O	-8.01% (inactive)
C[N+](C)(C)CCOC(=O)CCC(=O)OCC[N+](C)(C)C	8.18% (inactive)
CC(C)NNC(=O)c1ccncc1	293% (inactive)
CCN1CCC[C@H]1CNC(=O)c1c(O)c(Cl)cc(Cl)c1OC	-28.5% (inactive)
Cc1nc2ccccn2c(=O)c1CCN1CCC(C(=O)c2ccc(F)cc2)CC1	-12.2% (inactive)
C[C@]12CCC(=O)C=C1CC[C@@H]1[C@@H]2CC[C@@]2(C)[C@H]1CC[C@]2(O)C(=O)CO	1.21% (inactive)
CCN(CC)CCCN(c1ccccc1)C1Cc2ccccc2C1	-13.5% (inactive)
O=C(CCNNC(=O)c1ccncc1)NCc1ccccc1	461% (inactive)

Structure (SMILES)	activity change, negative = inhibition
CC(C)[N+](C)(CCOC(=O)C1c2ccccc2Oc2ccccc21)C(C)C	-10.8% (inactive)
Nc1c2c(nc3ccccc13)CCCC2O (configuration not stated)	-0.355% (inactive)
NC(N)=NC(=O)Cc1c(Cl)cccc1Cl	-3.52% (inactive)
COc1ccc(CCN(C)CCCC(C#N)(c2cc(OC)c(OC)c(OC)c2)C(C)C)cc1OC (configuration not stated)	1.78% (inactive)
CC(C)(C)c1ccc(C(=O)CCCN2CCC(OC(c3ccccc3)c3ccccc3)CC2)cc1	70.4% (inactive)
CN(C)C/C=C(/c1ccc(Br)cc1)c1cccnc1	-5.38% (inactive)
C[N+](C)(C)CCCCCCCCCC[N+](C)(C)C	-3.29% (inactive)
CN(C)CCOC(=O)COc1ccc(Cl)cc1	38.4% (inactive)
OCCN1CCN(CCCN2c3ccccc3C=Cc3ccccc32)CC1	-9.19% (inactive)
COc1ccc2c(c1OC)C(=O)O[C@@H]2[C@H]1c2c(cc3c(c2OC)OCO3)CCN1C	244% (inactive)
O=C1NCN(c2ccccc2)C12CCN(CCCC(c1ccc(F)cc1)c1ccc(F)cc1)CC2	106% (inactive)
CCN(Cc1ccncc1)C(=O)C(CO)c1ccccc1 (configuration not stated)	-7.44% (inactive)
NC(=O)c1ncn([C@@H]2O[C@H](CO)[C@@H](O)[C@H]2O)c1O	-54.3% (inactive)
NC(Cc1ccc(Cl)cc1)C(=O)O (configuration not stated)	-5.26% (inactive)
CCN(CC)CCOCCOC(=O)C1(c2ccccc2)CCCC1	0.343% (inactive)
CNCCC(Oc1ccccc1OC)c1ccccc1 (configuration not stated)	-0.148% (inactive)
Cc1nc2sccn2c(=O)c1CCN1CCC(=C(c2ccc(F)cc2)c2ccc(F)cc2)CC1	-10.7% (inactive)
C#CCN(C)CCCOc1ccc(Cl)cc1Cl	-14.7% (inactive)

System: not listed separately
Experiment: qHTS of Trypanosoma Brucei Inhibitors: LOPAC Validation (AID 624147); note: 0% is about no effect
Settings: purified enzyme assay, luminescence, 45 min; series mostly up to 57.5 µM; activity change, negative = inhibition: at the top concentration
How it was run: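 TbPYK + substrate in 50 mM TEA pH 7.2, 100 mM KCl, 10 mM MgCl2, 0.05% BSA, 0.01% Tween-20; cpd pinned; ADP 130 uM final; 45 min RT; Kinase-Glo Plus 10 min; luminescence endpoint.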

Structure (SMILES)	activity change, negative = inhibition
CN1CCN(CC(=O)N2c3ccccc3C(=O)Nc3cccnc32)CC1	-6.19% (inactive)
CN(C(=O)CCCOc1ccc2[nH]c(=O)ccc2c1)C1CCCCC1	-3.35% (inactive)
CCOC(=O)C1=C(C)NC(C)=C(C(=O)OC)C1c1cccc(Cl)c1Cl (configuration not stated)	-8.13% (inactive)
Cc1cccc(C)c1NC(=O)C(C)N (configuration not stated)	-9.34% (inactive)
CN(C)CCN(Cc1cccs1)c1ccccn1	-5.48% (inactive)
NS(=O)(=O)c1cc2c(cc1Cl)NC(C1CC3C=CC1C3)NS2(=O)=O (configuration not stated)	-3.78% (inactive)
Cc1scc2c1N(C(=O)CN1CCN(C)CC1)c1ccccc1NC2=O	-7.57% (inactive)
CCn1cc(C(=O)O)c(=O)c2cc3c(cc21)OCO3	2.3% (inactive)
NCCCNCCSP(=O)(O)O	-5.79% (inactive)
C(=C\c1ccccc1)/CN1CCN(C(c2ccccc2)c2ccccc2)CC1	-7.46% (inactive)
C[N+](C)(C)CCOC(N)=O	-4.32% (inactive)
C[N+](C)(C)CCOC(=O)CCC(=O)OCC[N+](C)(C)C	-5.3% (inactive)
CC(C)NNC(=O)c1ccncc1	-7.36% (inactive)
CCN1CCC[C@H]1CNC(=O)c1c(O)c(Cl)cc(Cl)c1OC	-6.12% (inactive)
Cc1nc2ccccn2c(=O)c1CCN1CCC(C(=O)c2ccc(F)cc2)CC1	-7.99% (inactive)
C[C@]12CCC(=O)C=C1CC[C@@H]1[C@@H]2CC[C@@]2(C)[C@H]1CC[C@]2(O)C(=O)CO	-6.21% (inactive)
CCN(CC)CCCN(c1ccccc1)C1Cc2ccccc2C1	-12.6% (inactive)
O=C(CCNNC(=O)c1ccncc1)NCc1ccccc1	-11.8% (inactive)

Structure (SMILES)	activity change, negative = inhibition
CC(C)[N+](C)(CCOC(=O)C1c2ccccc2Oc2ccccc21)C(C)C	-21% (inactive)
Nc1c2c(nc3ccccc13)CCCC2O (configuration not stated)	-4.52% (inactive)
NC(N)=NC(=O)Cc1c(Cl)cccc1Cl	-5.57% (inactive)
COc1ccc(CCN(C)CCCC(C#N)(c2cc(OC)c(OC)c(OC)c2)C(C)C)cc1OC (configuration not stated)	-10.8% (inactive)
CC(C)(C)c1ccc(C(=O)CCCN2CCC(OC(c3ccccc3)c3ccccc3)CC2)cc1	-5.91% (inactive)
CN(C)C/C=C(/c1ccc(Br)cc1)c1cccnc1	-15.8% (inactive)
C[N+](C)(C)CCCCCCCCCC[N+](C)(C)C	-6.42% (inactive)
CN(C)CCOC(=O)COc1ccc(Cl)cc1	-5.91% (inactive)
OCCN1CCN(CCCN2c3ccccc3C=Cc3ccccc32)CC1	-5.7% (inactive)
COc1ccc2c(c1OC)C(=O)O[C@@H]2[C@H]1c2c(cc3c(c2OC)OCO3)CCN1C	-11.6% (inactive)
O=C1NCN(c2ccccc2)C12CCN(CCCC(c1ccc(F)cc1)c1ccc(F)cc1)CC2	-2.58% (inactive)
CCN(Cc1ccncc1)C(=O)C(CO)c1ccccc1 (configuration not stated)	-1.81% (inactive)
NC(=O)c1ncn([C@@H]2O[C@H](CO)[C@@H](O)[C@H]2O)c1O	-2.95% (inactive)
NC(Cc1ccc(Cl)cc1)C(=O)O (configuration not stated)	-3.93% (inactive)
CCN(CC)CCOCCOC(=O)C1(c2ccccc2)CCCC1	-10.3% (inactive)
CNCCC(Oc1ccccc1OC)c1ccccc1 (configuration not stated)	-11.3% (inactive)
Cc1nc2sccn2c(=O)c1CCN1CCC(=C(c2ccc(F)cc2)c2ccc(F)cc2)CC1	-11% (inactive)
C#CCN(C)CCCOc1ccc(Cl)cc1Cl	-5.92% (inactive)
